From PubChem BioAssay AID1159580 (chemical genetic matrix, 2015)
“And” between values parts separate entries of the source, which are not always exact repeats. Identical values can stand only once. Out of some 5,500 compounds screened, about 2,000 (36%) were called active. Inconclusive results (about 18%) are left out. Rule as the data show it: active = normalized growth mostly below about 0.91 (no sharp cut-off); inconclusive = no clear call, values can overlap the other calls; inactive = mostly above about 0.92. The list shows a part of the results.

Test: chemical genetic growth profiling, strain panel (AID 1159580);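 also: tested at 20 µM; growth read once vehicle control cultures reached saturation at 30 °C; 1 = growth at the plate median or of vehicle wells; lower values mean less growth of the strain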
Conditions: S. cerevisiae deletion strains, growth OD

In the case of `O=c1cc(-c2ccccc2)oc2c(O)c(O)ccc12`, the normalized growth (locus YAL021C, strain ccr4, stronger effect = lower value) is reported as 0.913 (inactive), the normalized growth (locus YAL026C, strain drs2, stronger effect = lower value) is reported as 0.977 (inactive) and the normalized growth (locus YAL030W, strain snc1, stronger effect = lower value) is reported as 0.99 (inactive). The normalized growth (locus YBL061C, strain skt5, stronger effect = lower value) was 0.995 (inactive), the normalized growth (locus YBR009C, strain hhf1, stronger effect = lower value) was 0.98 (inactive) and the normalized growth (locus YBR021W, strain FUR4, stronger effect = lower value) was 0.955 (inactive). The normalized growth (locus YBR023C, strain chs3, stronger effect = lower value) was 0.997 (inactive), the normalized growth (locus YBR171W, strain sec66, stronger effect = lower value) was 0.964 (inactive) and the normalized growth (locus YBR229C, strain ROT2, stronger effect = lower value) was 0.974 (inactive). For the same compound, the normalized growth (locus YBR231C, strain swc5, stronger effect = lower value) was 0.98 (inactive), the normalized growth (locus YBR279W, strain paf1, stronger effect = lower value) was 0.99 (inactive) and the normalized growth (locus YCL011C, strain gbp2, stronger effect = lower value) was 0.984 (inactive). For the same compound, the normalized growth (locus YCL016C, strain dcc1, stronger effect = lower value) was 0.98 (inactive), the normalized growth (locus YCL029C, strain bik1, stronger effect = lower value) was 0.956 (inactive) and the normalized growth (locus YCL061C, strain MRC1, stronger effect = lower value) was 0.981 (inactive). For the same compound, the normalized growth (locus YCL069W, strain vba3, stronger effect = lower value) was 0.985 (inactive), the normalized growth (locus YCR088W, strain abp1, stronger effect = lower value) was 0.991 (inactive) and the normalized growth (locus YDL005C, strain med2, stronger effect = lower value) was 0.991 (inactive). For the same compound, the normalized growth (locus YDL035C, strain GPR1, stronger effect = lower value) was 0.863 (inactive), the normalized growth (locus YDL040C, strain nat1, stronger effect = lower value) was 0.992 (inactive) and the normalized growth (locus YDL074C, strain BRE1, stronger effect = lower value) was 0.808 (inactive). For the same compound, the normalized growth (locus YDL101C, strain DUN1, stronger effect = lower value) was 0.948 (inactive), the normalized growth (locus YDL185W, strain tfp1, stronger effect = lower value) was 0.972 (inactive) and the normalized growth (locus YDL192W, strain arf1, stronger effect = lower value) was 0.88 (active). For the same compound, the normalized growth (locus YDR001C, strain nth1, stronger effect = lower value) was 0.995 (inactive), the normalized growth (locus YDR069C, strain doa4, stronger effect = lower value) was 0.936 (inactive) and the normalized growth (locus YDR101C, strain arx1, stronger effect = lower value) was 0.973 (inactive). The normalized growth (locus YDR137W, strain rgp1, stronger effect = lower value) was 0.664 (active), the normalized growth (locus YDR150W, strain NUM1, stronger effect = lower value) was 0.984 (inactive) and the normalized growth (locus YDR159W, strain sac3, stronger effect = lower value) was 0.971 (inactive). The normalized growth (locus YDR162C, strain NBP2, stronger effect = lower value) was 0.834 (inactive), the normalized growth (locus YDR195W, strain ref2) was 1.03 (inactive) and the normalized growth (locus YDR297W, strain sur2, stronger effect = lower value) was 0.988 (inactive). For the same compound, the normalized growth (locus YDR318W, strain mcm21, stronger effect = lower value) was 0.991 (inactive), the normalized growth (locus YDR334W, strain swr1, stronger effect = lower value) was 0.942 (inactive) and the normalized growth (locus YDR335W, strain msn5, stronger effect = lower value) was 0.979 (inactive). For the same compound, the normalized growth (locus YDR388W, stronger effect = lower value) was 0.989 (inactive), the normalized growth (locus YDR392W, strain spt3, stronger effect = lower value) was 1 (inactive) and the normalized growth (locus YDR502C, strain sam2, stronger effect = lower value) was 0.96 (inactive). For the same compound, the normalized growth (locus YEL003W, strain gim4, stronger effect = lower value) was 0.983 (inactive), the normalized growth (locus YEL037C, strain rad23, stronger effect = lower value) was 0.986 (inactive) and the normalized growth (locus YEL061C, strain CIN8 (second series), stronger effect = lower value) was 0.99 (inactive). The normalized growth (locus YEL061C, strain CIN8, stronger effect = lower value) was 0.978 (inactive), the normalized growth (locus YER015W, strain faa2, stronger effect = lower value) was 0.99 (inactive) and the normalized growth (locus YER016W, strain bim1, stronger effect = lower value) was 0.983 (inactive). The normalized growth (locus YER110C, stronger effect = lower value) was 0.962 (inactive), the normalized growth (locus YER111C, strain swi4, stronger effect = lower value) was 0.983 (inactive) and the normalized growth (locus YER155C, strain BEM2 (second series), stronger effect = lower value) was 0.982 (inactive). The normalized growth (locus YER155C, strain BEM2, stronger effect = lower value) was 1.02 (inactive), the normalized growth (locus YER167W, strain BCK2, stronger effect = lower value) was 1 (inactive) and the normalized growth (locus YFR010W, strain ubp6, stronger effect = lower value) was 0.944 (inactive). The normalized growth (locus YGL078C, strain dbp3, stronger effect = lower value) was 0.98 (inactive), the normalized growth (locus YGL086W, strain mad1, stronger effect = lower value) was 0.932 (inactive) and the normalized growth (locus YGL167C, strain pmr1, stronger effect = lower value) was 0.988 (inactive). For the same compound, the normalized growth (locus YGL173C, strain kem1, stronger effect = lower value) was 0.975 (inactive), the normalized growth (locus YGL227W, strain vid30, stronger effect = lower value) was 1 (inactive) and the normalized growth (locus YGL240W, strain doc1, stronger effect = lower value) was 0.956 (inactive). The normalized growth (locus YGL248W, strain PDE1, stronger effect = lower value) was 0.923 (inactive), the normalized growth (locus YGL253W, strain hxk2, stronger effect = lower value) was 0.99 (inactive) and the normalized growth (locus YGR135W, strain pre9, stronger effect = lower value) was 0.947 (inactive). For the same compound, the normalized growth (locus YGR252W, strain gcn5, stronger effect = lower value) was 0.802 (inactive), the normalized growth (locus YHR013C, strain ard1, stronger effect = lower value) was 0.951 (inactive) and the normalized growth (locus YHR027C, strain rpn1, stronger effect = lower value) was 0.983 (inactive). The normalized growth (locus YHR030C, strain SLT2, stronger effect = lower value) was 0.98 (inactive) and 1.06 (inactive), the normalized growth (locus YHR079C, strain IRE1 (second series), stronger effect = lower value) was 0.988 (inactive) and the normalized growth (locus YHR079C, strain IRE1, stronger effect = lower value) was 1.05 (inactive). The normalized growth (locus YHR094C, strain hxt1, stronger effect = lower value) was 0.99 (inactive), the normalized growth (locus YHR129C, strain ARP1, stronger effect = lower value) was 0.93 (inactive) and the normalized growth (locus YHR142W, strain chs7, stronger effect = lower value) was 0.973 (inactive). The normalized growth (locus YHR200W, strain rpn10, stronger effect = lower value) was 0.958 (inactive), the normalized growth (locus YIL066C, strain RNR3, stronger effect = lower value) was 0.873 (inactive) and the normalized growth (locus YIL073C, strain SPO22, stronger effect = lower value) was 0.702 (inactive). For the same compound, the normalized growth (locus YIL125W, strain kgd1, stronger effect = lower value) was 0.97 (inactive), the normalized growth (locus YIR030C, strain dcg1, stronger effect = lower value) was 0.997 (inactive) and the normalized growth (locus YJL092W, strain hpr5, stronger effect = lower value) was 0.994 (inactive). For the same compound, the normalized growth (locus YJL095W, strain BCK1 (second series), stronger effect = lower value) was 0.996 (inactive), the normalized growth (locus YJL095W, strain BCK1, stronger effect = lower value) was 0.733 (active) and 1.08 (inactive) and the normalized growth (locus YJL115W, strain asf1, stronger effect = lower value) was 0.971 (inactive). The normalized growth (locus YJL129C, strain trk1, stronger effect = lower value) was 0.912 (inactive), the normalized growth (locus YJL134W, strain LCB3, stronger effect = lower value) was 0.986 (inactive) and the normalized growth (locus YJL154C, strain vps35, stronger effect = lower value) was 0.984 (inactive). For the same compound, the normalized growth (locus YJL164C, strain tpk1, stronger effect = lower value) was 0.985 (inactive), the normalized growth (locus YJL166W, strain qcr8, stronger effect = lower value) was 0.994 (inactive) and the normalized growth (locus YJL168C, strain set2, stronger effect = lower value) was 0.981 (inactive). The normalized growth (locus YJL187C, strain SWE1 (second series), stronger effect = lower value) was 0.844 (active), the normalized growth (locus YJL187C, strain SWE1, stronger effect = lower value) was 0.975 (inactive) and the normalized growth (locus YJR043C, strain POL32, stronger effect = lower value) was 0.921 (inactive).
